Results reported in PubChem BioAssay (NCI).
Compounds without any hit were thinned out: in the full panel of roughly 83,000, 20% have a hit.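 How to read the values: 0–100, growth inhibition (40 = 60% inhibited); 0, no net growth; -100 to 0, cell death (-40 = 40% of starting cells died; -100 = all dead).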 Active and inactive are the calls of the source. The calls were made as follows: active = growth percent below 10; inactive = the rest.

system: MDA-MB-468 breast; test: NCI-60 one-dose screen, 48 h (100 = growth as untreated, 0 = no growth, -100 = all killed); settings: 10 µM unless noted

SMILES | growth
O=C(N/N=C/c1ccc(F)cc1)c1ccccc1Nc1cccc(C(F)(F)F)c1 | 83.9% (inactive)
CCCCCCCCn1ccc2cc(NC(=O)Cn3cc(CN4CCOCC4)nn3)ccc21 | 88.2% (inactive)
COc1ccc(-c2csc(NC(=O)CSc3nc(C)cc(=O)[nH]3)n2)cc1 | 118% (inactive)
CCN(CC)c1cc(C)c2cc(NC(=O)c3cccc(OC)c3)ccc2n1 | 83.9% (inactive)
CCOC(=O)n1cc(-c2nonc2-c2cn(C)c3ccccc23)c2ccccc21 | 13.1% (inactive)
COc1ccc(-c2cc(-c3ccc(Cl)cc3)nc3nc(N)nn23)cc1 | 78.5% (inactive)
COc1ccc2cc3[n+](cc2c1OC)CCc1cc2c(cc1-3)OCO2 | 1.68% (active)
CCCCCCCCCC[N+](C)(C)N | 55.1% (inactive)
CCCCCCCCCCCC1=NC(C)(C)CN1CC(C)O (stereo not given) | 10% (inactive)
O=C1Nc2ccccc2/C1=C/c1ccc[nH]1 | -26% (active)
